# IEC-6 tox: kills IEC-6 intestinal cells in KLF5 counter-screen | 290,000 compounds, 0.78% hits | IEC-6 cytotoxicity, luminescence viability | inhibition, % at 5 µM; in the data active = inhibition above about 22%
# APP 5UTR inh: APP translation inhibition. 190,000 compounds, 0.82% hits. AID 1285. SH-SY5Y APP 5'UTR-luciferase reporter, luminescence. inhibition, % at 2 µM;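 active = inhibition above a set limit, derived from the sample mean plus 3 SD, cut at about 45% in these data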
# Ba/F3 V617F tox: loss of viability in JAK2V617F-driven Ba/F3 cells | inhibition, % at 5.6 µM | 220,000 compounds, 1.1% hits | Ba/F3 EpoR-JAK2V617F viability, ATP luminescence;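 active = inhibition above the campaign mean plus 3 SD over all tested compounds, cut at about 24% in these data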;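 also: cytokine-independent growth of Ba/F3 cells driven by EpoR plus mutant JAK2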
# KLF5 inhibitor: suppresses KLF5 promoter-driven expression. DLD-1 KLF5 promoter-luciferase reporter, luminescence. AID 1700. 290,000 compounds, 0.23% hits. inhibition, % at 5 µM;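 active = inhibition above a per-plate limit of that plate's mean compound inhibition plus 3 SD, cut at about 60% in these data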;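 also: higher means less KLF5 promoter-driven luciferase light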
# BaF3 tox: counter-screen for JAK2V617F inhibitors: parental Ba/F3 viability inhibitors. CellTiter-Glo ATP luminescence. inhibition, % at 5.6 µM. AID 1486. 220,000 compounds, 1.1% hits;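 active = inhibition above a per-campaign cutoff, the mean inhibition of all tested compounds plus 3 SD, cut at about 27% in these data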
# Numbers stand for hits; n = inactive; x = no result shown. Sampled rows, rich in hits. Any-hit rate of the full collection: about 1.9%.
SMILES,IEC-6 tox,APP 5UTR inh,Ba/F3 V617F tox,KLF5 inhibitor,BaF3 tox
CN(C)c1ccc(-c2n(C)c3ccccc3[n+]2C)cc1,n,x,91.2,n,71.0
CN(C)CCCN(Cc1cc2cc3c(cc2[nH]c1=O)OCO3)C(=S)Nc1cccc(Cl)c1,n,n,35.6,n,46.5
COc1ccc(CNc2cc(C)nc3ncnn23)c(OC)c1,n,n,n,n,31
CCC(C)(C)c1ccc(OCCCC[n+]2cccc(C)c2C)c(C(C)(C)CC)c1,n,x,99,n,99
COCCn1c(C)cc(C2=NNC(=NC3CC3)SC2)c1C,n,88,n,79,n
CCOC(=O)c1c(C)[nH]c(C(=O)COC(=O)/C=C/c2ccc(OC(F)F)cc2)c1C,n,n,n,n,65
NC(=S)N/N=C/c1ccccc1OCCSc1ccc(Cl)cc1,n,n,44,n,44
Cc1ccc(-c2cn(-c3ccccc3)c3[n+]2CCCS3)cc1,n,n,76.6,n,66.5
Cc1ccc(S(=O)(=O)N(CC(=O)Nc2cccc([N+](=O)[O-])c2)C2CCCCC2)cc1,n,n,n,n,n
COCCNC(=O)c1cc2sccc2n1C,n,n,n,n,n
CNc1cc(-n2nc(C)cc2-c2ccccc2)ncn1,n,n,n,n,n
C(#Cc1ccccc1)C[N+]1(CC#Cc2cccc3ccccc23)CCOCC1,n,n,56,n,50
CCN(CC)CC#Cc1ccc(C)cc1,n,x,n,n,n
CN(C)CCCN(Cc1cc2cc3c(cc2[nH]c1=O)OCO3)C(=S)Nc1ccccc1,n,n,n,n,n
CN1c2ccccc2C(C)(C)C12C=Nc1c(ccc3ccccc13)O2 (centres undefined),n,n,n,n,n
O=C(CSc1nnc(COc2ccc(Cl)cc2)o1)N1CCCC1,n,x,x,n,x
O=C(C[N+]1(CC#Cc2ccccc2)CCCCC1)c1ccccc1,n,n,25,n,34
CCC(=O)NC(c1cccs1)c1cc(Cl)c2cccnc2c1O (centres undefined),n,60.9,n,n,n
O=C1CCCc2nc3c(cc21)C(O)Oc1c-3ccc2ccccc12 (centres undefined),n,n,n,n,n
CCC(CC)Nc1ccc(C(CC(N)=O)NC(=O)c2ccccc2)cc1[N+](=O)[O-] (centres undefined),n,x,x,n,x
COc1ccc2[nH]cc(CCNC(=O)C3CCCCC3)c2c1,n,x,x,n,x
Cc1cccc(C)c1-n1c(C)cc(/C=N\Nc2ccc([N+](=O)[O-])cn2)c1C,n,n,n,n,n
CCn1c(C)c(P(c2ccccc2)c2ccccc2)[n+]2ccccc12,n,n,69,n,70
CC(OC(=O)C(NC(=O)c1ccco1)C(C)C)C(=O)Nc1ncc(Cl)cc1Cl (centres undefined),n,n,n,n,n
CC#CC[N+](C)(C)CCCCCCCCCC,n,x,95,n,79
SMILES,IEC-6 tox,APP 5UTR inh,Ba/F3 V617F tox,KLF5 inhibitor,BaF3 tox
CCOc1ccccc1-n1c(SCC(N)=O)nnc1-c1cccnc1,n,n,n,n,n
COc1cc(-c2nnc(SCC(=O)N(Cc3ccccc3)C(C)(C)C)o2)cc(OC)c1OC,n,n,n,n,96.4
COC(=O)c1cn(Cc2cccnc2)c(=O)c2ccccc12,n,n,n,n,n
COC(=O)/C(=C\Nc1ccc(Oc2ccc(F)cc2F)nc1)NC(=O)c1ccccc1,n,x,n,n,36
CC(C)c1ccc(CN2CCN(C(=O)CCl)CC2)cc1,n,n,46,n,n
CC(=O)Nc1ccc(N/C(=N\S(=O)(=O)c2ccccc2)c2ccccc2)cc1,n,x,x,n,x
CCOC(=O)c1ccccc1OC(=O)CS(=O)c1ccccc1[N+](=O)[O-] (centres undefined),n,n,n,n,n
CCOC(=O)c1[nH]c(C)c(C(=O)OCC(=O)N2CCc3ccccc32)c1C,n,46,n,n,n
CCc1ccc2nc(NC(=O)Cn3cnc4ccccc4c3=O)sc2c1,n,n,33.1,n,39.3
CCCCCn1c(NCc2ccco2)nc2ccccc21,n,n,n,n,n
O=C1/C(=C/c2ccncc2)CCc2ccccc21,n,x,n,n,n
O=[N+]([O-])c1ccc(N2CCN(Cc3cccc([N+](=O)[O-])c3)CC2)cc1,n,x,x,n,x
O=C(N/N=C/c1ccccc1)c1[nH]c2ccc(Br)cc2c1-c1ccccc1,n,88,n,n,n
CC(=O)Nc1ccc(S(=O)(=O)n2cnc3cc(C)c(C)cc32)cc1,n,n,n,n,29
O=C1/C(=C/c2ccncc2)CCC/C1=C\c1ccncc1,n,82.2,n,n,n
Cc1cnc(C(=O)OCC(=O)NC(C)C)cn1,n,n,n,n,51.3
N#C/C(=C/c1ccc(N2CCCCCC2)o1)c1ccc(F)cc1,n,n,n,n,n
Cc1ccc(NC(=S)N2CCC(NC(=O)c3ccco3)CC2)cc1C,n,x,x,n,x
CN1c2ccccc2C(C)(C)[C@]12C=Cc1cc(O)ccc1O2,n,n,74,n,61
COc1cc(/C=C2/NC(=O)N(Cc3ccccc3F)C2=O)ccc1O,n,n,85.3,n,65.4
O=c1[nH]cc(F)c(=O)[nH]1,86,n,86,n,83
Cc1cccc(NC(=S)/N=C(\N)Nc2nc(C)c3ccc(C)cc3n2)c1,n,n,34.5,n,39.0
Cc1ccc(C2CC(C(F)(F)F)n3nc(C(=O)NCc4c(C)nn(C)c4C)c(Cl)c3N2)cc1 (centres undefined),n,n,44,n,55
CC(C)N=c1scc(-c2ccco2)n1/N=C/c1ccc(O)c(O)c1,n,n,96.0,n,73.4
CC(NC(=O)c1cc(COc2ccc3ncccc3c2)on1)c1ccc(F)cc1 (centres undefined),n,x,31,n,36
SMILES,IEC-6 tox,APP 5UTR inh,Ba/F3 V617F tox,KLF5 inhibitor,BaF3 tox
Cc1ccccc1CSc1nc2[nH]ncc2c(=O)[nH]1,n,n,n,n,n
O=C(Nc1cccnc1)Nc1ccccn1,n,n,n,n,n
COc1ccccc1NC(=O)Cn1nnc(C(=O)Nc2ccccc2)c1N,n,n,n,n,93.9
CCCCn1c(=O)c(C(=O)N/N=C/c2ccc(F)cc2)c(O)c2ccccc21,n,n,n,n,80
CC(=O)c1ccc(-n2cc(C#N)c(=O)[nH]c2=O)cc1,n,x,x,n,x
COc1ccc(C2=NCN(c3ccc(C)cc3)C(=S)N2)cc1,n,n,n,n,n
CC(C)Cn1c(C(C)C)nc([N+](=O)[O-])c1S(=O)(=O)c1ccc(F)cc1,n,n,n,n,n
O=C(Cc1ccccc1)Nc1cccc(N2C(=O)C=CC2=O)c1,n,67,n,n,n
Cn1c(-c2ccccn2)[n+](C)c2ccccc21,n,n,n,n,n
COc1cc(-c2cc(C(=O)N3CCN(c4ccccn4)CC3)c3ccccc3n2)cc(OC)c1OC,33,n,n,n,n

# Screens deposited in PubChem by several laboratories.
